Sampled rows, rich in hits. Any-hit rate of the full collection: about 4.1%.
hgDAF-12 ag: hgDAF-12 agonism, primary luciferase screen. HEK293 GAL4-hgDAF12 UAS-luciferase reporter, agonist luminescence; normalized to butyrate control. activation, % at 6.8 µM. 370,000 compounds, 1.8% hits. AID 687014;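 active = activation above a cutoff set at the mean of all screened compounds plus 3 SD, cut at about 10% in these data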
ssDAF12 agonist: activators of S. stercoralis DAF-12 nuclear receptor | HEK293 ssDAF-12/GRIP1 lit1-tk-luc reporter, luminescence; % of 3 µM dafachronic acid response | activation, % at 6.8 µM | 370,000 compounds, 1% hits | AID 652126;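 active = activation above the mean over all tested compounds plus 3 SD, cut at about 0.9% in these data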
hcDAF-12 act: H. contortus DAF-12 activation, primary screen; HEK293 hcDAF-12 lit1-tk-luc reporter, luminescence; 0% DMSO, 100% Δ7-dafachronic acid; activation, % at 6.8 µM; 370,000 compounds, 1.4% hits; AID 652067;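 active = activation above the mean of all tested compounds plus 3 SD, cut at about 5.5% in these data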
DAX1 inh-1: inhibits human nuclear receptor DAX1. P51843. HEK293 Gal4-DAX1 luciferase reporter, luminescence. inhibition, % at 6.75 µM. 340,000 compounds, 0.99% hits. AID 504766;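 active = inhibition above the mean over all tested compounds plus 3 SD, cut at about 4.2% in these data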;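 note: inhibition shows as a rise in luminescence from relieved DAX1 repression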
Target sequence (P51843 207-470 limits assumed): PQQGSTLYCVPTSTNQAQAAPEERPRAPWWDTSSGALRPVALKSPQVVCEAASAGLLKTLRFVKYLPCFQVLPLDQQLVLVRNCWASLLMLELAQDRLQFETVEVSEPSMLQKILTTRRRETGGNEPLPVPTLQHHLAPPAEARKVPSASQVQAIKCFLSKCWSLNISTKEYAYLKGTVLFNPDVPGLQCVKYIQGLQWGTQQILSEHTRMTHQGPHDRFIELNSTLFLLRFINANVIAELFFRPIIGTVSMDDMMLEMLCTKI
DAX1 inh-2: DAX1 (NR0B1) inhibition, primary screen; HEK293T StAR-luciferase reporter, SF-1/DAX-1 repression relief; inhibition, % at 6.8 µM; 370,000 compounds, 1.1% hits; AID 652010;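 active = inhibition above the mean over all tested compounds plus 3 SD, cut at about 3.6% in these data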;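 note: higher inhibition means more luminescence from relief of DAX-1 repression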
A number is an active result; i = inactive; nt = not tested or not shown.

SMILES	hgDAF-12 ag	ssDAF12 agonist	hcDAF-12 act	DAX1 inh-1	DAX1 inh-2
CN(C)c1ccc(C(=O)c2ccccc2)cc1	i	2.0	i	i	i
O=C(N/N=C/c1ccncc1)NC1CCCCC1	i	i	i	5.9	i
O=C(O)c1cccc(N2C(=O)c3ccc(Oc4ccc(Cl)cc4)cc3C2=O)c1	i	i	i	4.6	i
COc1ccc(O)cc1	i	i	i	4.5	i
Cc1nn(C)c(C(=O)N2CCc3ccccc32)c1Br	i	i	i	i	i
COC(=O)[C@@H]1Cc2c([nH]c3ccccc23)C2CCC(=O)N21 (some centres undefined)	i	i	i	i	i
COCC#Cc1ccc(CC[C@H]2O[C@H]3CC[C@H](CO)O[C@H]3C[C@H]2n2cc(C(C)(C)O)nn2)cc1	i	i	i	nt	i
O=C(CSc1nnc(-c2cccs2)o1)N1CCCCC1	12	i	i	i	i
O=C(O)/C(=C\c1ccc(-c2ccccc2[N+](=O)[O-])o1)c1ccccc1	i	0.9	5.7	i	i
O=C(c1ccccc1)c1ccc2c(c1)OCCOCCOCCO2	i	i	i	i	i
CC(O)(c1ccccc1)c1nc(-c2cccc(C(=O)O)c2)cs1 (centres undefined)	10.5	i	i	nt	i
COc1ccc2[nH]c(=O)c(CNc3cccc(C)c3)cc2c1	i	1.2	5.7	i	i
c1cncc(CSc2ccc(-c3cccs3)nn2)c1	12	i	i	i	i
O=C(Nc1ccc(Br)cc1F)c1ccc2c(c1)OCCO2	11.5	i	i	i	i
O=S1(=O)c2c(cccc2N2CC[C@@H](O)C2)OCCCN1C1CC1	i	i	i	nt	i
CCCCCCCCNS(=O)(=O)CC1NCc2cc(F)ccc21 (centres undefined)	i	i	i	nt	i
O=C(C(=O)N1CCC(CNS(=O)(=O)c2ccc3ccccc3c2)CC1)c1cc2ccccc2o1	i	i	i	nt	i
CCCn1c(/C=N/Nc2nc3ccccc3[nH]2)nc2ccccc21	i	i	i	i	i
Cc1ccc(NC(=O)c2cncc(Br)c2)cc1S(=O)(=O)N(C)C	i	1.4	i	i	i
COC(=O)CCCNC(=O)c1ccc2oc(CCCc3ccccc3)nc2c1	i	i	i	i	i
CC(=O)Nc1ccc(NC(=O)CSc2nnc(NC(=O)C3CC3)s2)cc1	i	i	i	6.5	i
CC1(C)CC(=O)C=C(Nc2ccccc2NC(=O)c2cc(F)ccc2F)C1	i	i	i	nt	i
CC(/C=C/C=C/c1ccccc1)=N/NC(=O)C(O)c1ccccc1 (centres undefined)	i	i	i	i	i
CCOC(=O)c1cccc(-c2cc(C(=O)OC)c3n(c2=O)CCC3)c1	i	i	i	nt	i
Cn1c(=O)c2c(nc(SCCN3CCOCC3)n2Cc2ccccc2Cl)n(C)c1=O	i	i	i	i	i
SMILES	hgDAF-12 ag	ssDAF12 agonist	hcDAF-12 act	DAX1 inh-1	DAX1 inh-2
C=CCN(CC#Cc1ccc(OC)cc1)CC=C	i	i	i	nt	i
O=C(N/N=C/c1ccc(F)cc1)c1cc(-c2ccc3c(c2)OCO3)n[nH]1	i	i	i	4.6	i
Cc1c(C(=O)NCc2ccco2)oc2ccccc12	i	i	i	i	i
Cn1cccc1C(=O)OCc1cc(-c2ccco2)on1	i	i	i	i	4.3
CC(C)c1nnc(NC(=O)c2cccc(NC(=O)C(F)(F)F)c2)s1	12	i	i	i	i
Cc1cc(SCC(=O)c2cc3ccccc3o2)nc2ccccc12	i	1.1	i	i	i
Nc1nc(SCc2ccccc2)cc(SCc2ccccc2)n1	11.8	i	i	i	i
Cc1ccc(CSCC(=O)NCc2ccc(F)cc2)cc1	i	i	i	i	i
CCn1c2ccccc2c2cc(NC(=O)c3cc4c(C)nn(-c5ccccc5)c4s3)ccc21	i	i	i	nt	i
O=C(NNC(=O)c1c(O)c2ccccc2[nH]c1=O)c1ccccc1Br	i	0.9	i	i	i
O=C1c2cccc(NCCCNCCO)c2C(=O)c2cccc(NCCCNCCO)c21	i	1.0	i	i	i
COc1ccc(OC)c(Cc2nnc(CCC(=O)N3CCCCC3)o2)c1	i	i	i	i	i
COc1ccc(-c2cc(-c3nnc(SCC(=O)Nc4nccs4)n3N)[nH]n2)cc1	i	i	i	nt	i
COC(=O)[C@H]1C[C@]2(C(/C=C(\C)CCC=C(C)C)S(=O)(=O)c3ccccc3)c3ccccc3N[C@H]2N1 (some centres undefined)	i	i	i	nt	nt
CC(=O)Nc1ccc(NCc2cccs2)cc1	i	i	i	4.3	i
O=c1c2cc(NC(=S)N3CCCCC3)ccc2nc2n1CCCCC2	i	1.1	i	i	i
CCOC(=O)NN=C1c2ccccc2-c2ccccc21	i	i	i	i	i
C=CCN1C(=O)[C@@H](CC(=O)NCc2ccc(OC)c(OC)c2)[C@]2(C(=O)OC)CCCCC=C12	i	i	i	nt	i
COc1ccc(CN=Cc2[nH]c3ccc(Br)c(Cl)c3c2O)cc1	i	i	i	i	i
CCc1ccc(Nc2nnc(SCC(=O)Nc3ccc(C(=O)O)cc3)s2)cc1	i	i	i	i	3.7
CC(C)(C)c1cc(NC(=O)C2CCCO2)no1 (centres undefined)	i	1.4	i	i	i
C[C@@H]1ON(C)[C@H]2C[C@H]3c4[nH]c5cccc(-c6ccc7c(c6)OCO7)c5c4CCN3C(=O)[C@@H]12	i	i	i	nt	i
CN(C)c1cccc(-c2cnc(N3CCC(C(N)=O)CC3)nc2)c1	i	i	i	nt	nt
CCOC(=O)c1[nH]c2c(c1-c1ccccc1)C(=O)CC(c1ccccc1)C2 (centres undefined)	i	i	i	6.6	i
O=C(C1CCCO1)N1CCN(C2=Nc3ccccc3Sc3ccccc32)CC1 (centres undefined)	i	i	i	nt	i
SMILES	hgDAF-12 ag	ssDAF12 agonist	hcDAF-12 act	DAX1 inh-1	DAX1 inh-2
CCCCOCCCNC(=O)C[C@H]1C[C@@]2(C(=O)OC)C(=C[C@H](C(C)C)O[C@@H]2C2CC2)N(Cc2cccc3ccccc23)C1=O	i	i	i	nt	i
CCN1C(=S)SC(=O)C1=C1C=C(C)OC(C)=C1	i	i	i	i	i
COc1ccc(C[N+]2=C(N)NC3=C(C)Cn4c(=O)n(-c5ccccc5)c(=O)n4C3C2)c(OC)c1 (centres undefined)	i	i	i	nt	i
Cc1c(C(=O)O)[nH]c2ccc([N+](=O)[O-])cc12	i	i	6.2	nt	i
COc1ccc(C(C)=O)cc1CN1C(=O)NC(CC(C)C)C1=O (centres undefined)	i	i	i	4.4	i
CCOCCCNC(=O)Cn1cc2c(n1)CCCC2	i	i	i	5.4	i

High-throughput results: PubChem, The Scripps Research Institute Molecular Screening Center
